Laboratory results reported in PubChem BioAssay.
A number with no mark means an inactive call. Active and inactive are the calls of the source. Rule as the data show it, unless noted: active = inhibition above about 28%; inactive = the rest.

Key:
[1] = target: Nuclear receptor coactivator 3 (Homo sapiens) (UniProt Q9Y6Q9); experiment: NCOA3 GAL4-fusion reporter inhibition – cell-based, luminescence, quadruplicate, confirmation (AID 588792;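 active = mean inhibition over 43.08%, the solvent-only control mean plus 3 SD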;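 also: 0% = DMSO treated cells and 100% = gossypol at 36 µM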); conditions: HEK293 GAL4-SRC3 luciferase reporter, at 3.6 µM, stronger effect = higher value
Sequence of Nuclear receptor coactivator 3 (Homo sapiens) (Q9Y6Q9 whole entry, looked up, the tested form may be a part): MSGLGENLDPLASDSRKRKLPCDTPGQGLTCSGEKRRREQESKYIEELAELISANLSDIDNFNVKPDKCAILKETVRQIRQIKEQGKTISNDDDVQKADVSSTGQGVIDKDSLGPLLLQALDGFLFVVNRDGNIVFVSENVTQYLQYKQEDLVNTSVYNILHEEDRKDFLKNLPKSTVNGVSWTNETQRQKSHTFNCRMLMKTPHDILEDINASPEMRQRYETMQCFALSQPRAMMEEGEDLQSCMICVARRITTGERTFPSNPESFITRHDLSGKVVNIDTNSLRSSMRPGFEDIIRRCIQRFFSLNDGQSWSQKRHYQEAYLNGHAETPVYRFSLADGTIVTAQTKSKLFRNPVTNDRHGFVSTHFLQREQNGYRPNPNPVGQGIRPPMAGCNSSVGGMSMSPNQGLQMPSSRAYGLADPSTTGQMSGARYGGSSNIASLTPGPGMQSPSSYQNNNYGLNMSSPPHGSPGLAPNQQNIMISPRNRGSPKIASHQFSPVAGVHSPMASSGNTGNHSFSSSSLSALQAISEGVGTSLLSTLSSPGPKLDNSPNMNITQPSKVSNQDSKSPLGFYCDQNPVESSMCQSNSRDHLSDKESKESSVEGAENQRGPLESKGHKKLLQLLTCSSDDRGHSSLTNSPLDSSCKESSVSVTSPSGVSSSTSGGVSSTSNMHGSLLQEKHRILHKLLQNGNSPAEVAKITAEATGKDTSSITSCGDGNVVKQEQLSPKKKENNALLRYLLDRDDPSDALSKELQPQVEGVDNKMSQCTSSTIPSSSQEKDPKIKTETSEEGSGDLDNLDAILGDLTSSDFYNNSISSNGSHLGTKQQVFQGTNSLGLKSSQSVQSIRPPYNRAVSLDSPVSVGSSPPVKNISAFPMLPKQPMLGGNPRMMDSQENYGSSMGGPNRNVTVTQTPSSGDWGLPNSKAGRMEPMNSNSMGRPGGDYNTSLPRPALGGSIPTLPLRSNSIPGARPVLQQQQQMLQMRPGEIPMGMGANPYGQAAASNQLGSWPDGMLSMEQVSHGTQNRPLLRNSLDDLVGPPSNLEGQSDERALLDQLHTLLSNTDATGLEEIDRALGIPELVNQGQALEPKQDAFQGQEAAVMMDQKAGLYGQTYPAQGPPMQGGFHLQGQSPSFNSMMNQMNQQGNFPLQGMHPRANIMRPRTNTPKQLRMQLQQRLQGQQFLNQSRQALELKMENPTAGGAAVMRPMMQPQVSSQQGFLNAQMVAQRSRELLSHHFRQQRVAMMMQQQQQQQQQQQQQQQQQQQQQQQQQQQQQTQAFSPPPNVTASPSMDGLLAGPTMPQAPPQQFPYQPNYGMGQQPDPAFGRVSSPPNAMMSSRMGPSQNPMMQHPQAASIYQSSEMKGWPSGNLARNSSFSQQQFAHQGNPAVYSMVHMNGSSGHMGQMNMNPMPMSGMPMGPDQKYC

[2] = tested on: transactivating tegument protein VP16 (Human herpesvirus 1), Gal4-VP16 luciferase reporter; experiment: repression of VP16-driven luciferase reporter – cell-based, luminescence, high throughput, counter-screen for SRC3 inhibitor project (AID 588794; in the data active = inhibition above about 30%); conditions: mammalian cells, at 3.6 µM, stronger effect = higher value
[3] = target: Nuclear receptor coactivator 1 (Homo sapiens) (UniProt Q15788); experiment: NCOA1 GAL4-fusion reporter inhibition – cell-based, luminescence, quadruplicate, confirmation (AID 588820;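 active = mean inhibition above 46.68%, the untreated control wells mean plus 3 SD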;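 also: 0% = DMSO wells and 100% = gossypol 36 µM treated wells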); conditions: HEK293 GAL4-SRC1 luciferase reporter, at 3.6 µM, stronger effect = higher value
Sequence of Nuclear receptor coactivator 1 (Homo sapiens) (Q15788 whole entry, looked up, the tested form may be a part): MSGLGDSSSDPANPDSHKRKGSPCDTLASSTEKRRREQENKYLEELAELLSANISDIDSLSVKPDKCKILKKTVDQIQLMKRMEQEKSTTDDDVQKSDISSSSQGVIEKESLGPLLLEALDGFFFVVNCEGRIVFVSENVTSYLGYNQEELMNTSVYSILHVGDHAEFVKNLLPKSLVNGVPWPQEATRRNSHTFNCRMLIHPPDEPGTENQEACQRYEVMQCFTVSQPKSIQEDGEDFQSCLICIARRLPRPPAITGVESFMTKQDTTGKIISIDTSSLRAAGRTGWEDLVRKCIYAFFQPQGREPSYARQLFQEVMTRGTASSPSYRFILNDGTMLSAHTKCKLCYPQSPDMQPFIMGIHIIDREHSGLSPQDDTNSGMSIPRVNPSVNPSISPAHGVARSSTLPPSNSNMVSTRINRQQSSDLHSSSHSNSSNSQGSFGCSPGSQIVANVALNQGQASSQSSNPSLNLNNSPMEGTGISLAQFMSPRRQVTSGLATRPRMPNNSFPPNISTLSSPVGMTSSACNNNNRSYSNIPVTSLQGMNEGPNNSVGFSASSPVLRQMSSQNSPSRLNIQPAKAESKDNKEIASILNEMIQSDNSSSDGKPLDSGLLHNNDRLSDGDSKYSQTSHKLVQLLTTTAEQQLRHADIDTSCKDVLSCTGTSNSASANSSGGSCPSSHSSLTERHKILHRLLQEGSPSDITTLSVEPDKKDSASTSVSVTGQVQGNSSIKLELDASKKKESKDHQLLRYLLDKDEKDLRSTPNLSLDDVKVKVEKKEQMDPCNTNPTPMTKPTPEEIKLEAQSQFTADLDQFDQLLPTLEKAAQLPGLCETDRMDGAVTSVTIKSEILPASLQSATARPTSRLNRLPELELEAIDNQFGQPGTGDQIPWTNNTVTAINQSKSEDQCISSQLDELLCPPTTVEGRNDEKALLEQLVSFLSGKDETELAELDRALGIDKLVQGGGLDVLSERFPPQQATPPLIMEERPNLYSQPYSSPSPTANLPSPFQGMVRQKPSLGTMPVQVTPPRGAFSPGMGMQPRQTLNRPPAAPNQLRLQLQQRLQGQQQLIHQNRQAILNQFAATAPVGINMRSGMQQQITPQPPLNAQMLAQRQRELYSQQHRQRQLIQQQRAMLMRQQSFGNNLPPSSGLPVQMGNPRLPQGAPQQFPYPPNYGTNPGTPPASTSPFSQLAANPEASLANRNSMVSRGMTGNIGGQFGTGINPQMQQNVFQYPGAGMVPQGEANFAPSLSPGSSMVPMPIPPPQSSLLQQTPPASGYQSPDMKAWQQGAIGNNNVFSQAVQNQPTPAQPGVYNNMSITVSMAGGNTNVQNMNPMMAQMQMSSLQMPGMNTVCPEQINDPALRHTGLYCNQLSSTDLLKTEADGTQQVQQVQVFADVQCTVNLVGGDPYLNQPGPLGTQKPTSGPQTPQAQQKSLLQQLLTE

[4] = repression of VP16-driven luciferase reporter – cell-based, luminescence, high throughput, counter-screen for SRC1 inhibitor project (AID 588824; in the data active = inhibition above about 25%); conditions: cell-based VP16 transactivation luciferase luminescence; at 3.6 µM; stronger effect = higher value
[5] = StAR promoter reporter inhibitors, counter-screen for LRH-1 inverse agonist project, cell-based, luminescence, high throughput (AID 651611); conditions: StAR promoter luciferase reporter counterscreen, at 3.6 µM, stronger effect = higher value
[6] = target: Nuclear receptor subfamily 5 group A member 2 (Homo sapiens) (UniProt O00482); experiment: NR5A2 activity suppression in reporter cells – cell-based, luminescence, confirmation (AID 651613; in the data active = inhibition above about 42%;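 also: HEK293T cells co-transfected with LRH-1 and StAR promoter luciferase reporter; 0% = vehicle wells and 100% = parental cells lacking receptor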); conditions: cell-based LRH-1 luciferase reporter, inverse agonism; at 3.6 µM; stronger effect = higher value
Sequence of Nuclear receptor subfamily 5 group A member 2 (Homo sapiens) (O00482 whole entry, looked up): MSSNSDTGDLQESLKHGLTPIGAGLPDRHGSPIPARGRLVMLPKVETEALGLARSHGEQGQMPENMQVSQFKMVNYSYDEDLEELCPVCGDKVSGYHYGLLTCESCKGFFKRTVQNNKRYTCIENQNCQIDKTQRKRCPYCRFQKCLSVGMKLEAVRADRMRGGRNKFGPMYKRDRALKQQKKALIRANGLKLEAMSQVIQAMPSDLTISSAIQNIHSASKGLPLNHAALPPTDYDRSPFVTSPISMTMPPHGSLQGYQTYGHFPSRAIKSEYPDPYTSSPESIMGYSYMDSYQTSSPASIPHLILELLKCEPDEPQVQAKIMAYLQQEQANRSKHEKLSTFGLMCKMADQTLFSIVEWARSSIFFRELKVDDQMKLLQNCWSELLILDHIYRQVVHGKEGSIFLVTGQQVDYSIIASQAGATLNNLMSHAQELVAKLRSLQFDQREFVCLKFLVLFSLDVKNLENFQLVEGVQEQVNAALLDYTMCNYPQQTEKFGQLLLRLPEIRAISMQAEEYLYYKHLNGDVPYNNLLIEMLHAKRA

[7] = target: Steroidogenic factor 1 (Homo sapiens) (UniProt Q13285); experiment: inverse agonism at SF1 nuclear receptor – cell-based, luminescence, high throughput, counter-screen for LRH-1 inverse agonist project (AID 651614; in the data active = inhibition above about 44%;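 also: cells cotransfected with StAR promoter reporter and SF1 expression vector; 0% = vehicle on cells with receptor and 100% = vehicle on cells lacking receptor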); conditions: cell-based SF1 luciferase reporter, at 3.6 µM, stronger effect = higher value
[8] = compounds suppressing VP16-driven luciferase signal – cell-based, luminescence, high throughput, counter-screen for LRH-1 inverse agonist project (AID 651615; in the data active = inhibition above about 33%); conditions: Gal4-VP16 luciferase reporter cells, at 3.6 µM, stronger effect = higher value
[9] = tested on: transactivating tegument protein VP16 (Human herpesvirus 1); experiment: compounds suppressing VP16-driven luciferase signal – cell-based, luminescence, single concentration, counter-screen for SRC2 inhibitor project (AID 652007; in the data active = inhibition above about 36%); conditions: cell-based VP16 transactivation luciferase reporter, at 8.9 µM, stronger effect = higher value
[10] = target: Nuclear receptor coactivator 2 (Homo sapiens) (UniProt Q15596); experiment: inhibition of GAL4-SRC2 driven luciferase expression – cell-based, luminescence, HEK293, triplicate, confirmation (AID 652008;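 active = mean inhibition above 46.5%, the solvent-only control mean plus 3 SD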;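 also: 0% = DMSO-treated cells and 100% = Gossypol at 36 µM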); conditions: HEK293 GAL4-SRC2 luciferase reporter, at 8.9 µM, stronger effect = higher value
Sequence of Nuclear receptor coactivator 2 (Homo sapiens) (Q15596 whole entry, looked up, the tested form may be a part): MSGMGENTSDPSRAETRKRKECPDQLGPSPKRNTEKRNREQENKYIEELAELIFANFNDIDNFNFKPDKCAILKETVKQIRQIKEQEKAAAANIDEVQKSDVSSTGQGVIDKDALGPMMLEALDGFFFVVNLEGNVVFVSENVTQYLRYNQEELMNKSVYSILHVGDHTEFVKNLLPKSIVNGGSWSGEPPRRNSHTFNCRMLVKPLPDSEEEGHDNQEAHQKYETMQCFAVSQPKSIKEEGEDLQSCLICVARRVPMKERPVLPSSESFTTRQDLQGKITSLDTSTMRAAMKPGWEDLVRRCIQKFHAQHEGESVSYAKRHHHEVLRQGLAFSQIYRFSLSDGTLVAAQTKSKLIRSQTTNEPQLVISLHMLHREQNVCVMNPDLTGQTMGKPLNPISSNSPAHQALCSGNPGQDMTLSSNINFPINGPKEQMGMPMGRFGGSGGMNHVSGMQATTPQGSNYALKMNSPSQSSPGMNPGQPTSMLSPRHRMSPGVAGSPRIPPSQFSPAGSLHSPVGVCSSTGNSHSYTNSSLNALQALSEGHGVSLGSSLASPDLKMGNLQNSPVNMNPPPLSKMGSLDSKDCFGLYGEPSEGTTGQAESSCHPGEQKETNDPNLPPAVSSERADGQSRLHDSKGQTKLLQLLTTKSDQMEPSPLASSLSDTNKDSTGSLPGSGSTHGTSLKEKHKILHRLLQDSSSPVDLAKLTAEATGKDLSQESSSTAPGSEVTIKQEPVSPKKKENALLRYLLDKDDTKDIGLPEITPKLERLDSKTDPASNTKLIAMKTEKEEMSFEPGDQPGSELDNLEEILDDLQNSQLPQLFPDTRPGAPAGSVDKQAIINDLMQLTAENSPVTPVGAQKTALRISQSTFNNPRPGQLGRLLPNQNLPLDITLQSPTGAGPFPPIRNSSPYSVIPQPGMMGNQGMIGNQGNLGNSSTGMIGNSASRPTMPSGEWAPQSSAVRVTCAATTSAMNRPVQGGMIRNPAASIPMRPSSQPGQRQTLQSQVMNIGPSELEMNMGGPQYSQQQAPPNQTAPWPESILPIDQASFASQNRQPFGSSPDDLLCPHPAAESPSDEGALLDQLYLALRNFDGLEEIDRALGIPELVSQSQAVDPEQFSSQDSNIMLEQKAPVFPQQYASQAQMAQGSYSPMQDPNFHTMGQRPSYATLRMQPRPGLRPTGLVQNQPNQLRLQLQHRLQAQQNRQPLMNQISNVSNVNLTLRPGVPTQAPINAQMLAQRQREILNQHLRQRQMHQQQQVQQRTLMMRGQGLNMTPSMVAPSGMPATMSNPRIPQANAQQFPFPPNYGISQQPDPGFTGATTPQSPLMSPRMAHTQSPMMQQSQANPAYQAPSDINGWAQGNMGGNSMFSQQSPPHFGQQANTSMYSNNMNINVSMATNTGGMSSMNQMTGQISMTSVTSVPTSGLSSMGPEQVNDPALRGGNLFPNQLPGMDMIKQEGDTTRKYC

SMILES | inhibition [1] | inhibition [2] | inhibition [3] | inhibition [4] | inhibition [5] | inhibition [6] | inhibition [7] | inhibition [8] | inhibition [9] | inhibition [10]
O=C(/C=C/Nc1ccccc1Br)c1ccccn1 | 48.5% (active) | 32.8% (active) | 10.4% | 33.1% (active) | 58.2% (active) | 42.5% (active) | 62.7% (active) | 36.1% (active) | 64.9% (active) | 82.7% (active)
CCCS(=O)(=O)c1cnc(C2COc3ccccc3O2)nc1N (stereo not given) | 61.5% (active) | 44.9% (active) | 18.9% | 33.6% (active) | 43.2% (active) | 2.93% | 36.5% | 23.1% | 37.2% (active) | 75% (active)
COCCn1c(C)cc(C2=NNC(=Nc3ccccc3F)SC2)c1C | 57.4% (active) | 52.3% (active) | 60.5% (active) | 28.1% (active) | 54.2% (active) | -47% | 63% (active) | -31.7% | 87.2% (active) | 91.5% (active)
Clc1ccc(-n2ncc3c(NCCN4CCOCC4)ncnc32)cc1 | 37.8% | -3.35% | 3.19% | -21.6% | 28.4% (active) | -30.3% | 33.4% | -23.4% | 36.7% (active) | 58.9% (active)
COc1ccc(S(=O)(=O)N2CCOCC2)cc1NC(=O)CCNC(=O)c1ccc([N+](=O)[O-])cc1 | 88.6% (active) | 60.8% (active) | 75.6% (active) | 33.3% (active) | 89.2% (active) | 99.3% (active) | 95.5% (active) | 72.9% (active) | 4.19% | 49.4% (active)
Cc1nc2c(O)c3c(c(O)c2nc1C)C1C=CC3CC1 | 96.9% (active) | 93.2% (active) | 88.9% (active) | 92.6% (active) | 91.8% (active) | 107% (active) | 96.3% (active) | 98.5% (active) | 75% (active) | 79.4% (active)
Cc1[nH]c2ccccc2c(=O)c1C(=O)/C=C/c1ccccc1 | 76.1% (active) | 58% (active) | 73.7% (active) | 59.6% (active) | 76.2% (active) | 90.2% (active) | 82.9% (active) | 77.8% (active) | 39% (active) | 72.7% (active)
Cc1cc(C2=NNC(=NC3CC3)SC2)c(C)n1-c1ccccc1F | 84.8% (active) | 88.3% (active) | 78.7% (active) | 80.7% (active) | 92% (active) | 79.6% (active) | 91.1% (active) | 79.1% (active) | 93.6% (active) | 97% (active)
COc1ccc2c(c1)-c1c(ssc1=S)C(C)(C)N2 | 73.3% (active) | 54.6% (active) | 64% (active) | 50.3% (active) | 28.7% (active) | 46.7% (active) | 41.5% | 67.9% (active) | 6.45% | 49.7% (active)
Cc1cc(C(=O)COC(=O)c2ccccc2O)c(C)n1Cc1cccs1 | 85.3% (active) | 84.9% (active) | 71.1% (active) | 74.4% (active) | 85% (active) | 59% (active) | 80.2% (active) | 73.6% (active) | 81% (active) | 92.7% (active)
O=c1ccc2ccccc2c2ccccc12 | 73.2% (active) | 70.8% (active) | 58.7% (active) | 70% (active) | 76.7% (active) | 93.6% (active) | 90.3% (active) | 88.1% (active) | 68.3% (active) | 84.5% (active)
Cc1ccc(/C=C2\SC(=S)N(CCCC(=O)Nc3ccccn3)C2=O)cc1 | 49.1% (active) | 33.9% (active) | 55.7% (active) | 28.9% (active) | 57.5% (active) | 45.8% (active) | 64.2% (active) | 39.1% (active) | 58.3% (active) | 88.4% (active)
CC(C)(C)c1ccc(C(=O)N2CCCCCC2=O)cc1 | 58% (active) | 41% (active) | 35.8% | 33.1% (active) | 45.6% (active) | 62.1% (active) | 56.1% (active) | 56.4% (active) | 63.6% (active) | 89.2% (active)
O=C(N/N=C\c1ccc([N+](=O)[O-])o1)C1COc2ccccc2O1 (stereo not given) | 35.9% | 9.31% | -8.42% | -19.5% | 27.1% | 40.7% | 49.8% (active) | -8.47% | 40.8% (active) | 51.5% (active)
Cc1cc(C(=O)Nc2ccc(Cl)cc2)c(C)n1-c1ccccc1 | 74.9% (active) | 69.7% (active) | 60.1% (active) | 50.3% (active) | 70% (active) | 38% | 71.7% (active) | 55.4% (active) | 82.5% (active) | 85.7% (active)
C(=NN1CCCCCC1)c1ccc2ccccc2n1 | 88.6% (active) | 82.8% (active) | 68.3% (active) | 72.1% (active) | 87.8% (active) | 67% (active) | 87% (active) | 70.8% (active) | 92.4% (active) | 94.9% (active)
